This is an account of results in ChEMBL document CHEMBL3988442, “University of Dundee, Small-Polar-MMV Screening Library” (2021).

For some assays here: Measured potencies and affinities stand elsewhere.

Holding throughout (design): scale not given: direction of the effect not stated beside the values
Experiment [1] concerns the target Protein translocase subunit SecA (Escherichia coli (strain K12)) (UniProt P10408). Kind of experiment: Assay to Identify E. coli SecA ATPase Inhibitors. It counts as functional. The settings on record: 30 µM.
The target in experiment [2] is T1, Ubiquitin-activating enzyme e1, putative (Leishmania donovani (strain BPK282A1)) (UniProt E9BSI1).
T1 sequence (whole entry): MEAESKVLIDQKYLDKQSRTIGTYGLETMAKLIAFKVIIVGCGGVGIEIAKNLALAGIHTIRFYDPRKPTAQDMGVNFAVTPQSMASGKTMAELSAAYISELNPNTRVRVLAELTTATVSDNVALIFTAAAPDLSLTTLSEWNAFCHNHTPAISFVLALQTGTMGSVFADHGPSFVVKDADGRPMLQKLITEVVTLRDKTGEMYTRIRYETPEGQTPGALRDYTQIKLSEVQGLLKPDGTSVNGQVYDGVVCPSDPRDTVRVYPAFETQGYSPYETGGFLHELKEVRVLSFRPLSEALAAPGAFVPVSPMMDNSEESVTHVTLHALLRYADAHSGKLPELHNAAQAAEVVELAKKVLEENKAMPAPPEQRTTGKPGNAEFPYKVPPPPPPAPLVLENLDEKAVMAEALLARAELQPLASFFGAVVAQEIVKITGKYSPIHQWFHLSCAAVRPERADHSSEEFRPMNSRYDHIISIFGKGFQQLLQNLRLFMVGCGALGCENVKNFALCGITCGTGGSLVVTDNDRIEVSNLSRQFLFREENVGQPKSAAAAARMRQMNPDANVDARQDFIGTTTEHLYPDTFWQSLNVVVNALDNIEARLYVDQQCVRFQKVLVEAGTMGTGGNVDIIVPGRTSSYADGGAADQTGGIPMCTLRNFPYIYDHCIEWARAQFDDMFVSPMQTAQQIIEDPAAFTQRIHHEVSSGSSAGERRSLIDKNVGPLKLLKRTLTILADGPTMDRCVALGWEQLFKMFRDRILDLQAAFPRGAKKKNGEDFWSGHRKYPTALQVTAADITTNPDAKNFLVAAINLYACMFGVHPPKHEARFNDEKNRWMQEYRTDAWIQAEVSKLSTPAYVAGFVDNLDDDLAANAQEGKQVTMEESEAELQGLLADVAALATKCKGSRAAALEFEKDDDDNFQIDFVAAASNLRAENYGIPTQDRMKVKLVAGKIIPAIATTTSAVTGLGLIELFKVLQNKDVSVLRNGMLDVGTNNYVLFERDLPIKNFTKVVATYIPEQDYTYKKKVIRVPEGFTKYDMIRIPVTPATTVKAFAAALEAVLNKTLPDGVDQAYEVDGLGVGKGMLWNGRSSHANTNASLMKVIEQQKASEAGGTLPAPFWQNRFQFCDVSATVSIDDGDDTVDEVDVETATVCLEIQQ
Kind of experiment: Leishmania donovani Ubiquitin Activating Enzyme (LdE1). The class given is functional. The settings on record: 30 µM.

The target of experiment [3] is AMP-activated protein kinase, AMPK (Homo sapiens) (UniProt P54646+O43741+P54619+Q9UGJ0+Q9Y478+Q13131+Q9UGI9). The experiment in a line: AMP-dependent Kinase enzyme assay. An in vitro enzyme assay that detects ADP turnover that is directly proportional to AMPK activity. This uses naive AMPK that is activated during the assay with MK-8722. It counts as functional. Particulars: 30 µM.

Experiment [4] concerns the target Sialic acid-binding Ig-like lectin 9 (Homo sapiens) (UniProt Q9Y336). Kind of experiment: Hs-Siglec9 ALPHAscreen SOP 20170721. The settings on record: 10 µM.
Another experiment deals with Trypanosoma cruzi. Kind of experiment: Trypanosoma cruzi phosphomannomutase and mannose-1-phosphate guanylyltransferase assay. The class given is functional. The settings on record: 10 µM.
Experiment [5] deals with T2, Arginase-2, mitochondrial (Homo sapiens) (UniProt P78540).
T2 sequence (whole entry): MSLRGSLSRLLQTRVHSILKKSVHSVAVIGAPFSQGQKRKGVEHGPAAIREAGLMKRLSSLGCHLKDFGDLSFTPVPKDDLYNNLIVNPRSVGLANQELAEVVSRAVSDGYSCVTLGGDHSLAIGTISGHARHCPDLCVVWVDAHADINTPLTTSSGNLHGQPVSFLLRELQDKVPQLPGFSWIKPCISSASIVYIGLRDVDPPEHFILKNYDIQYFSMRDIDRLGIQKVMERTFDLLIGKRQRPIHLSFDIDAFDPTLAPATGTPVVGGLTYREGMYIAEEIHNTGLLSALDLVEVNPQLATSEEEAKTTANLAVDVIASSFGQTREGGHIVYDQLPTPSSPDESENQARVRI
The experiment in a line: in vitro enzyme assay to detect the production of urea directly proportional to the activity of Arginase II. Also: in the data most compounds retested in dose-response had high values. It counts as functional. The settings on record: 33.3 µM.

The target of experiment [6] is T3, Proteasome subunit beta (Trypanosoma cruzi) (UniProt O96673).
T3 sequence (whole entry): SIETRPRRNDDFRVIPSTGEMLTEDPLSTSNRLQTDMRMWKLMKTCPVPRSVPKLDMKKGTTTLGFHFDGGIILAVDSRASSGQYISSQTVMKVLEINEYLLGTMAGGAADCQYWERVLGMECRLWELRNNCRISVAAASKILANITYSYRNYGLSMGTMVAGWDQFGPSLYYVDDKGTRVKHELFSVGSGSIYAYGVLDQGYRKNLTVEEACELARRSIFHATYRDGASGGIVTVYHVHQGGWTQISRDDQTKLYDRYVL
The experiment in a line: Trypanosoma cruzi proteasome chymotrypsin-like activity (TcProtChymo) assay. Also: in the data most compounds retested in dose-response had high values. It counts as functional. Particulars: 9.37 µM.

The next experiment is filed under the species Homo sapiens. Kind of experiment: To identify inhibition of the IFN signalling (Jak-Stat) pathway via expression of an eGFP reporter gene under the control of an IFN-stimulated response element (ISRE) containing MxA promoter. The settings on record: 30 µM. It counts as functional.
Experiment [7] concerns the target T4, Tyrosyl-tRNA synthetase, putative (Trypanosoma cruzi (strain CL Brener)) (UniProt Q4DSP6).
T4 sequence (whole entry): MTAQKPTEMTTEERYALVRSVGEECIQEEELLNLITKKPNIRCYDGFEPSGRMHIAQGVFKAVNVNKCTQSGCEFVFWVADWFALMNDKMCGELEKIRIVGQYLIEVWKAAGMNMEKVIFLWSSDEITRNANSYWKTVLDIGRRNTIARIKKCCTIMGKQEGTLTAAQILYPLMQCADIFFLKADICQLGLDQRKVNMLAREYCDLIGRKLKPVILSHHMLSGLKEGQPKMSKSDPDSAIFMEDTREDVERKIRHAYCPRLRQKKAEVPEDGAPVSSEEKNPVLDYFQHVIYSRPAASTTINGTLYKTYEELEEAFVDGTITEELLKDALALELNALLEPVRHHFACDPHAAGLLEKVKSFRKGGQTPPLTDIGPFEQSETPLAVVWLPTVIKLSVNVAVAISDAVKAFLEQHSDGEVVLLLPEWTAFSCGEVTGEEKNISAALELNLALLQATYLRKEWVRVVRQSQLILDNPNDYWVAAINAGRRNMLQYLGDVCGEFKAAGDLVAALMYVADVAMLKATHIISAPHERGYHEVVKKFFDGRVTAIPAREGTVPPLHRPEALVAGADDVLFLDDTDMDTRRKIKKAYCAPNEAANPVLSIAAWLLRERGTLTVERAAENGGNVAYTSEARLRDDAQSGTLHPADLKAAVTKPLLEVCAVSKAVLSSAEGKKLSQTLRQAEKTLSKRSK
The experiment in a line: Trypanosoma cruzi tyrosyl tRNA synthetase (TcYRS) _High Tyrosine SOP. Also: in the data most compounds retested in dose-response had high values. It counts as functional. The settings on record: 30 µM.

For experiment [8], the target named is T4, Tyrosyl-tRNA synthetase, putative (Trypanosoma cruzi (strain CL Brener)). The experiment in a line: Trypanosoma cruzi tyrosyl tRNA synthetase (TcYRS) SOP. It counts as functional. Particulars: 30 µM.
Experiment [9] addresses Chromo domain-containing protein 1 (Saccharomyces cerevisiae (strain ATCC 204508 / S288c) (Baker's yeast)) (UniProt P32657). Kind of experiment: ScCHD-1 Enzyme Inhibition Assay. Also: in the data most compounds retested in dose-response had high values. Particulars: 30 µM. It counts as functional.

Chromo domain-containing protein 1 (Saccharomyces cerevisiae (strain ATCC 204508 / S288c) (Baker's yeast)), sequence (P32657 whole entry, the tested form may be a part): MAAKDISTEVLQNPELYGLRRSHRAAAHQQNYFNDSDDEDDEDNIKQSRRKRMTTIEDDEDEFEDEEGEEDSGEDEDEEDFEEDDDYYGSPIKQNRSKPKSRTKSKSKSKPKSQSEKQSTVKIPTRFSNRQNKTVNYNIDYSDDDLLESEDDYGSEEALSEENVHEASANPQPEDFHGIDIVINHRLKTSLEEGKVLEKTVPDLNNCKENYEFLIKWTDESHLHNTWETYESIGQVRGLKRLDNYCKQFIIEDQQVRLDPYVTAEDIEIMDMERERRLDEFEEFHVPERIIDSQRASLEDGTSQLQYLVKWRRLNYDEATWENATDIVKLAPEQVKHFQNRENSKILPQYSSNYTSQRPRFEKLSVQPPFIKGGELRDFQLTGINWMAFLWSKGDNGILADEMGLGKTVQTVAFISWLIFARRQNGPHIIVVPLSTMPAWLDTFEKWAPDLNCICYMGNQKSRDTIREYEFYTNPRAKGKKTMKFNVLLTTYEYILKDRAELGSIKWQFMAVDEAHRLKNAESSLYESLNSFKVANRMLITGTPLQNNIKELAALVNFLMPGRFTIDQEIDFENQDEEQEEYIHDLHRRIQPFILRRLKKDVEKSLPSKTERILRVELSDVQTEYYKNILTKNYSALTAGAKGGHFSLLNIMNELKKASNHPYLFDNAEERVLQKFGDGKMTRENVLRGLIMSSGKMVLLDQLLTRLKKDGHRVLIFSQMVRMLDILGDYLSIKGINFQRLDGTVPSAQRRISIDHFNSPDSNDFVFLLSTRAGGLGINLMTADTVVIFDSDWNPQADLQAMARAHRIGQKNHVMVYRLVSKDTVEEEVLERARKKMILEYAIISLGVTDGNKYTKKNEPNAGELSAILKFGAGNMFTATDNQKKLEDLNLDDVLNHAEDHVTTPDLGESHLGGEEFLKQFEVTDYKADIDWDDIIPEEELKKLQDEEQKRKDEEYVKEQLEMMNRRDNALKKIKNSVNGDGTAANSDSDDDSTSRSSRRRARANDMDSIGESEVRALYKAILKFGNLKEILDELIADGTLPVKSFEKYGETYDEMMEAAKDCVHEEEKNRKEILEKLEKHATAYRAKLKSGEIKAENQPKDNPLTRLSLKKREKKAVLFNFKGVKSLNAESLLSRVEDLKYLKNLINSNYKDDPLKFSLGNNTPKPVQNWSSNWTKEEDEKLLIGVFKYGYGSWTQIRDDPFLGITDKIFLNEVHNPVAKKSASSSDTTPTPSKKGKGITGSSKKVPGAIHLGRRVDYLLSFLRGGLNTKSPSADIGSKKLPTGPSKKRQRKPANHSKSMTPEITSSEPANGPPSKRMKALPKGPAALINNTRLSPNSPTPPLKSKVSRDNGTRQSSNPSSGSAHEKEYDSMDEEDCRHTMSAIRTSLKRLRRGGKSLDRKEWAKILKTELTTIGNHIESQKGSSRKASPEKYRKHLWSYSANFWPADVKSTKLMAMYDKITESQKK
Protein translocase subunit SecA (Escherichia coli (strain K12)), sequence (P10408 whole entry): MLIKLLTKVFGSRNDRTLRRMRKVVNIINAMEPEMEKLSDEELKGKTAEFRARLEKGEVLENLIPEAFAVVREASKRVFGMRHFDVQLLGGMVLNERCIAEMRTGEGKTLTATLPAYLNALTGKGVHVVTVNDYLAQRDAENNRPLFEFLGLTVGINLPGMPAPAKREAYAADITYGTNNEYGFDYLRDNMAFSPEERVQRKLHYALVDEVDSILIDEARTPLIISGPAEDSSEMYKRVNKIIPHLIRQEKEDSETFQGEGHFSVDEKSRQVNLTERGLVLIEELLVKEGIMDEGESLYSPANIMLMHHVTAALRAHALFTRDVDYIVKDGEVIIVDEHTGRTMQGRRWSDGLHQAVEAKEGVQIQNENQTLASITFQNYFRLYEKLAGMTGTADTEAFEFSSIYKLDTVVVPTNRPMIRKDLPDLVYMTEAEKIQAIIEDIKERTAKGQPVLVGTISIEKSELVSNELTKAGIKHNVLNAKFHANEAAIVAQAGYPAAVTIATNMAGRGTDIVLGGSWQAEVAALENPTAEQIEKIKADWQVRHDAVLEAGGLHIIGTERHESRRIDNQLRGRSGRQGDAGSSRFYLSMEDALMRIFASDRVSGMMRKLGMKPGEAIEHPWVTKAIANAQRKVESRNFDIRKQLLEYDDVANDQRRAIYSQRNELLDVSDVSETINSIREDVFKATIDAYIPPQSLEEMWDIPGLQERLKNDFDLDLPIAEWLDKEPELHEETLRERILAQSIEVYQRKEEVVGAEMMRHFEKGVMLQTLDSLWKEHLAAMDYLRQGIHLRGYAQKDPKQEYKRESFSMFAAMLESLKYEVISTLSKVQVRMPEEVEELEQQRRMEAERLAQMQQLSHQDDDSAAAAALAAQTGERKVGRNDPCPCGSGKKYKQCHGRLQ
Sialic acid-binding Ig-like lectin 9 (Homo sapiens), sequence (Q9Y336 whole entry): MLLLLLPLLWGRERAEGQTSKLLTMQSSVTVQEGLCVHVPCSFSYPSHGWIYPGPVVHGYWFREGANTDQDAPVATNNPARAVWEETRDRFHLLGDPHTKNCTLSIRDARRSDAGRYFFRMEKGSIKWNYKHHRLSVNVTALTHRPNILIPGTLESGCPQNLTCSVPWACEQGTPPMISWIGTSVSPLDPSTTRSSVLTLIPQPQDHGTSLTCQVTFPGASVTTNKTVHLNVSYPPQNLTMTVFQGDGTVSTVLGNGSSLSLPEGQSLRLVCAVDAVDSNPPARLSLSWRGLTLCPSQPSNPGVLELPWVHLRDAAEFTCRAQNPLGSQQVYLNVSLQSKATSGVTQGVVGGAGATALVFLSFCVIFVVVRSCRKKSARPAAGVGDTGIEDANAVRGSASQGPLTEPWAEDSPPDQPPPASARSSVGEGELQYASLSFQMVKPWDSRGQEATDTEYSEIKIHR

Take `Cc1cccc(-n2cc(C(=O)N3CCCC(n4cccn4)C3)nn2)c1` (stereo not given): the Percent Effect in [1] was -6.43%; in [2], 23.4%; in [3], -0.0164%; in experiment [4] it was -1.49%; with Trypanosoma cruzi, 5.78%; in experiment [5], -2.74%. Further, the Percent Effect in [6] was 27.4%; in the experiment filed under Homo sapiens, 4.51%; in [7], 6.67%; in experiment [8], 25.9%; in experiment [9] it was -14.2%.
As to `Cc1cccc(C(=O)NCc2ccnc(N(C)C)c2)n1`, the Percent Effect was 1.73% in experiment [1]; -5.2% in [2]; 2.32% in experiment [3]; 6.58% in [4]; -3.04% with Trypanosoma cruzi; 2.32% in [5]. Moreover, the Percent Effect was 3.15% in experiment [6]; 15.9% in the experiment listed under Homo sapiens; 0% in [7]; -37.6% in [8]; 8% in experiment [9].
Consider `CCNC(=O)N(C)C(c1cccc(F)c1)c1ccccn1` (stereo not given), for which the Percent Effect in experiment [1] is -4.06%; in experiment [2], 2.6%; in experiment [3] it was 8.62%; in [4] it was 13%; in the experiment with Trypanosoma cruzi it was 5.43%; in experiment [5], -2.49%. Further, the Percent Effect in experiment [6] was 9.46%; in the experiment filed under Homo sapiens, 21.3%; in experiment [7], 7.77%; in [8], 21.9%; in experiment [9], -6.09%.
Take `CC(=O)c1cccc(OCCCC(=O)N(C)Cc2ccccn2)c1`: the Percent Effect is 0.239% in experiment [1]; 0% in [2]; -2.92% in experiment [3]; 15.9% in experiment [4]; 4.25% with Trypanosoma cruzi; 2.86% in experiment [5]. Also, the Percent Effect in [6] was 10.5%; in the experiment listed under Homo sapiens it was -7.21%; in [7], -0.529%; in experiment [8] it was 4.88%; in [9], -9.86%.
Regarding `Cn1c(C(F)(F)F)nn(CCNC(=O)c2cnc3ccccc3n2)c1=O`, the Percent Effect in experiment [1] was -2.81%; in [2] it was 13.7%; in experiment [3] it was 4.14%; in [4], 14.5%; with Trypanosoma cruzi, 3.33%; in [5], 0.909%. Also, the Percent Effect was -1.95% in experiment [6]; -0.549% in the experiment filed under Homo sapiens; 3.23% in experiment [7]; 12.5% in experiment [8]; -3.18% in [9].
Turning to `O=C(c1cccnc1-n1cccn1)N1CCN(CC2CC2)CC1`, the Percent Effect in [1] is -4.46%; in experiment [2] it was 5.41%; in [3], -1.98%; in experiment [4] it was 1.24%; with Trypanosoma cruzi it was -1.54%; in [5], -0.952%. For the same compound, the Percent Effect is 13.1% in experiment [6]; -3.39% in the experiment filed under Homo sapiens; 4.76% in experiment [7]; 0% in experiment [8]; -1.18% in experiment [9].
Take `CS(=O)(=O)NCc1nnc2n1CCN(CC1CC1)C2`: the Percent Effect in experiment [1] is -5.86%; in [2], 8.11%; in experiment [3], 5.91%; in [4], -4.89%; with Trypanosoma cruzi, -0.293%; in [5], -2.23%. The Percent Effect in [6] was 18.6%; in the experiment listed under Homo sapiens, -21.1%; in experiment [7], 5.41%; in [8] it was 12.8%; in experiment [9], -2.16%.
In the case of `COC1CCN(C(=O)Cc2csc(-c3ncccn3)n2)CC1`, the Percent Effect in [1] is -1.74%; in experiment [2], 10.5%; in [3], 1.3%; in experiment [4], 6.25%; with Trypanosoma cruzi, 6.96%; in experiment [5] it was 3.83%. For the same compound, the Percent Effect in experiment [6] was 9.19%; in the experiment filed under Homo sapiens, -15.6%; in [7] it was 2.45%; in experiment [8], 17.1%; in experiment [9], -5.39%.
Turning to `CC(C)Oc1ncc(C(=O)N2CCC(NC(=O)C3CC3)CC2)cc1Cl`, the Percent Effect in experiment [1] is -5.61%; in experiment [2] it was -2.74%; in experiment [3], -0.0193%; in experiment [4], -3.72%; in the experiment with Trypanosoma cruzi, -5.56%; in [5] it was -0.798%. For the same compound, the Percent Effect in [6] was 12.8%; in the experiment filed under Homo sapiens, 5.13%; in experiment [7], 0%; in experiment [8] it was 6.17%; in experiment [9] it was -0.607%.
As for `CCn1cc(NC(=O)NCC2(N3CCOCC3)CCSC2)cn1` (stereo not given), the Percent Effect in [1] is -1.63%; in experiment [2], 13.5%; in experiment [3] it was 2.58%; in experiment [4], 16.6%; in the experiment with Trypanosoma cruzi, 1.74%; in [5], 13.8%. Besides, the Percent Effect in experiment [6] is 17.2%; in the experiment filed under Homo sapiens, -1.24%; in experiment [7], 6.88%; in experiment [8], 7.32%; in experiment [9], -4.92%.
